This passage reports inhibition results from PubChem BioAssay AID485346 (Sanford-Burnham Center for Chemical Genomics, 2010).

SMILES strings stand for the structures. Screen size: about 330,000 compounds; about 10,000 (3%) were called active.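 The calls were made as follows: active = inhibition of at least 50% at 8 µM in the primary screen; inactive = the rest.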 The entries come from a sample that favours actives as a whole.

The test deals with Protein Mdm4 (Homo sapiens) + E3 ubiquitin-protein ligase Mdm2 (Homo sapiens) (UniProt O15151+Q00987). Put plainly: inhibitors of human Mdm2-MdmX association, primary screen, cell-based, luminescence, split luciferase, SaOS-2, uHTS (AID 485346). The note with it: SaOS-2 split-luciferase Mdm2/MdmX complementation, at 8 µM, stronger effect = higher value.
Chain of Protein Mdm4 (Homo sapiens) + E3 ubiquitin-protein ligase Mdm2 (Homo sapiens) (O15151 whole entry, looked up): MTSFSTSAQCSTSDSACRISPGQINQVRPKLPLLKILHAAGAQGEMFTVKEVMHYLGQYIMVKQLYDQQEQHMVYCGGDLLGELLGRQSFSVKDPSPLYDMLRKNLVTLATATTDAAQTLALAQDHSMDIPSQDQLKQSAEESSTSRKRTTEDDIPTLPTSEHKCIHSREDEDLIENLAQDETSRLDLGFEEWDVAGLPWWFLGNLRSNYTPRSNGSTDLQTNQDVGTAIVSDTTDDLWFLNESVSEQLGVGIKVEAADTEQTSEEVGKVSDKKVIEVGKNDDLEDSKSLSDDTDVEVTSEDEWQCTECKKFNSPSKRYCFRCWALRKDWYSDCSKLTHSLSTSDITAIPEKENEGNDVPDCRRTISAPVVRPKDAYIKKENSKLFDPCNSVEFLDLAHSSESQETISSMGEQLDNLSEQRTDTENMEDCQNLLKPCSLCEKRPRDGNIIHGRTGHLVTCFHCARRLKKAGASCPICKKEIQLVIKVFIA
Chain of Protein Mdm4 (Homo sapiens) + E3 ubiquitin-protein ligase Mdm2 (Homo sapiens) (Q00987 whole entry, looked up): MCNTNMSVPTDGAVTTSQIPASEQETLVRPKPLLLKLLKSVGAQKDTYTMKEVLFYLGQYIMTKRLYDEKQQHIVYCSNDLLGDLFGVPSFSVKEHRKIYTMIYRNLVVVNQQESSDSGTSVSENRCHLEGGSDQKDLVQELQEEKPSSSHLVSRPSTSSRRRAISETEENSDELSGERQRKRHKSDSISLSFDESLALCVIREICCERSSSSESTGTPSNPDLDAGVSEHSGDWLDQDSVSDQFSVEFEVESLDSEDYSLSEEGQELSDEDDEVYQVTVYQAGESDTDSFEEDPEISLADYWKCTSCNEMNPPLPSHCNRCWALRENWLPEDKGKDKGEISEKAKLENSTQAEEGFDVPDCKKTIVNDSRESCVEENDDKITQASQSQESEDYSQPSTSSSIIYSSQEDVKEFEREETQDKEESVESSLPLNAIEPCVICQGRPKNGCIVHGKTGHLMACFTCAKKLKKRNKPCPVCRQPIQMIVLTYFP
Regarding `CC(=O)Nc1ccc(S(=O)(=O)Nc2cc(C)cn(Cc3ccc(C)cc3)c2=O)cc1`, the inhibition was 17.7% (inactive).
In the case of `CC(C)c1ccc(Cc2nnc(NCCCO)[nH]c2=O)cc1`, the inhibition is -3.05% (inactive).
In the case of `Cc1ccc(C)c(C(=O)N2CCC(n3nccc3NC(=O)C3CC3)CC2)c1`, the inhibition was 13.7% (inactive).
In the case of `CC(C)=CCCC1(C)C=Cc2c(ccc3c2[nH]c2cc(O)c(C)cc23)O1` (stereo not given), the inhibition was 97.9% (active).
On to `C/C(=N/Nc1ccc(Cl)cc1)c1cnnc(-c2ccccc2)n1`, for which the inhibition was -8.35% (inactive).
As to `NC(=O)COc1ccccc1C(=O)NC12CC3CC(CC(C3)C1)C2`, the inhibition is 3.86% (inactive).
Turning to `CCc1ccccc1NC(=O)CN(c1ccc(OC)cc1OC)S(=O)(=O)c1ccccc1[N+](=O)[O-]`, the inhibition is 18.2% (inactive).
As for `COc1ccccc1NC(=O)CCC(=O)OC(C)C(=O)c1ccccc1` (stereo not given), the inhibition is -23.8% (inactive).
As for `CCN=c1sc(C(=O)Nc2ccccc2)c(C)n1CC`, the inhibition is 18.2% (inactive).
Turning to `CCOC(=O)c1ccc(NC(=O)c2nc[nH]c2C(=O)NCc2ccccc2)cc1`, the inhibition is 33.2% (inactive).
Consider `Cc1cc(N2CCCC2)ccc1NC(=O)COc1ccc(Cl)cc1`, for which the inhibition is -1.43% (inactive).
On to `O=c1c(/C=N/O)coc2ccc(Cl)cc12`, for which the inhibition was 9.78% (inactive).
With `CN(Cc1ccccc1)C(=O)c1cccc(C(=O)N(C)Cc2ccccc2)c1` the figure was -13.2% (inactive); with `CCOc1ccc(C(=O)Nc2ccc(CN3CCOCC3)cc2)cc1Cl`, -7.17% (inactive).
Regarding `O=C1C=C(c2cc(C(F)(F)F)cc(C(F)(F)F)c2)C[C@@H](c2ccc3c(c2)OCO3)C1`, the inhibition was 15.2% (inactive).
As to `COc1cccc(NC(=O)c2cc(S(=O)(=O)N3CCc4ccccc43)cn2C)c1`, the inhibition was 32% (inactive).
Turning to `Cc1ccccc1OCCOc1ccc([N+](=O)[O-])cc1/C=N/n1cnnc1`, the inhibition was 58.7% (active).
With `COc1ccccc1N(C)S(=O)(=O)c1ccc(Cl)c(C(=O)N2CCC(C(N)=O)CC2)c1`, the inhibition was -6.16% (inactive).
With `CCN(CC)S(=O)(=O)c1cc(C(=O)Nc2cc(S(=O)(=O)N3CCOCC3)ccc2N2CCCC2)ccc1F` the figure was 26.3% (inactive); with `O=C(O)CCCN1C(=O)c2ccccc2Sc2ncccc21`, -8.61% (inactive); with `CC[C@]1(C(=O)OC)[C@H]2C(=O)N(Cc3ccccc3)C(=O)[C@H]2[C@H]2CN=C(SCc3ccccc3)N21`, 70% (active).
On to `CSc1nsc(NC(=O)Nc2ccccc2)n1`, for which the inhibition was -31.4% (inactive).
Take `COc1ccc(CCn2c(=N)c(C(=O)NCC3CCCO3)cc3c(=O)n4cccc(C)c4nc32)cc1OC` (stereo not given): the inhibition was 64.4% (active).
In the case of `Cc1csc(NC(=O)C2CCN(S(=O)(=O)c3ccccc3)CC2)n1`, the inhibition is -1.69% (inactive).
With `CC(=NCC1CCCO1)c1c(O)[nH]c(=O)[nH]c1=O` (stereo not given) the figure was 60.2% (active).
For `Cc1ccc2c(N)c(C(=O)c3ccccc3)sc2n1`, the inhibition is 20.5% (inactive).
Consider `COc1cc(C(=O)NCc2nnc(SCC(=O)c3ccc(Cl)cc3)o2)cc(OC)c1OC`, for which the inhibition was 6.35% (inactive).
In the case of `O=C(c1cccs1)N(Cc1cc2ccccc2[nH]c1=O)CC1CCCO1` (stereo not given), the inhibition is -37.5% (inactive).
With `Cc1cc(=O)n2c3c(cccc13)CCC2`, the inhibition is 0.512% (inactive).
Regarding `Cc1ccc(C(=O)O)cc1NC(=O)c1ccc(Cn2nc(C)c(Cl)c2C)o1`, the inhibition is 2.65% (inactive).
Turning to `CN1CCN(CCCNC(=O)c2ccc(/C=C3\Oc4ccccc4N(Cc4ccc(Cl)cc4)C3=O)cc2)CC1`, the inhibition was 99.3% (active).
As to `Cc1cc(S(=O)(=O)N2CCOCC2)ccc1OCC(=O)N1CCOCC1`, the inhibition is -24.7% (inactive).
As for `COCc1c(C(=O)N/N=C(\C)c2ccncc2)nnn1-c1nonc1N`, the inhibition is -11.6% (inactive).
Turning to `CCCCN1C(=O)/C(=C/C=C2/C=Cc3ccccc3N2CC)SC1=S`, the inhibition was 64.7% (active).
As for `CC(C)c1nc(CNC(=O)CC2C(=O)NCCN2Cc2ccoc2)cs1` (stereo not given), the inhibition is 17% (inactive).
With `CCCOc1cccc(C(=O)Nc2nnn(CCC)n2)c1` the figure was -17.9% (inactive).
`Cc1ccc2c(C)c(C(=O)N(C)CCC3CCCCO3)oc2c1C` (stereo not given): the inhibition is 27.9% (inactive).
Take `Oc1[nH]c2ccc(Br)cc2c1N=Nc1nn[nH]n1`: the inhibition was 13.6% (inactive).
On to `CCOc1cc(N2CCOCC2)c(OCC)cc1NC(=O)COc1cccc2cccnc12`, for which the inhibition was 90.6% (active).
In the case of `CN(c1ccccc1)S(=O)(=O)c1cc(C(=O)N2CCN(c3ncccn3)CC2)ccc1Cl`, the inhibition is 77.3% (active).
Regarding `C=CC1=C(C(=O)O)N2C(=O)[C@@H](NC(=O)/C(=N\OCC(=O)O)c3csc(N)n3)[C@H]2SC1`, the inhibition is 16% (inactive).
Take `COc1ccccc1C(=O)N1C(CC(=O)Nc2ccccc2C)C(=O)NC2CCCCC21` (stereo not given): the inhibition was 10.2% (inactive).
Consider `COc1ccc(C(=O)NC2CCCc3c2cnn3-c2cccc(C)c2C)c(OC)n1` (stereo not given), for which the inhibition was 97.7% (active).
For `CC(C)(c1ccccc1)c1ccc(OCCN)cc1`, the inhibition is 29.2% (inactive).
On to `O=C1c2ccccc2[C@@H]2C[C@@H](O)[C@H](Nc3ccccc3Cl)CCN12`, for which the inhibition is 22.5% (inactive).
For `O=C(NC1Cc2ccccc2C1)c1cc(COc2cccc(C(F)(F)F)c2)on1`, the inhibition is 26.2% (inactive).
The figure for `O=C(Nc1cccc(-c2cccc(Cl)c2)c1)C1CCN(C2CCC2)CC1` is 63% (active); for `CCOC(=O)c1ccc(NC(=O)c2c(N)n(C)c(=O)[nH]c2=O)cc1` it is 5.07% (inactive); for `Cc1csc(=O)n1CCC(=O)OCC(=O)NNC(=O)c1ccc(Br)cc1` it is 8.79% (inactive).
For the compound `COc1ccc(S(=O)(=O)Nc2ccc3c(c2)OCO3)cc1Cl`, the inhibition is 8.27% (inactive).
As to `O=C(NNC(=O)c1cc(-c2ccccc2Cl)nc2ccccc12)c1csc(N2CCOCC2)n1`, the inhibition was -34.1% (inactive).
Consider `Cc1ccc(C(=O)O)cc1N1C(=O)CCCC1=O`, for which the inhibition is -17.1% (inactive).
With `COc1ccc(NC(=O)NN2CCN(C)CC2)c(OC)c1` the figure was 0.742% (inactive).
As to `CCN(CC)S(=O)(=O)c1ccc(-c2cn3ccc(C)cc3n2)cc1`, the inhibition is -58.3% (inactive).
With `CCOc1ccccc1C1C(C(=O)OC)=CN(C)C=C1C(=O)OC` the figure was 8.07% (inactive).
On to `O=C(CCCCCn1c(=S)[nH]c2cc3c(cc2c1=O)OCO3)N1CCN(c2ccc(F)cc2)CC1`, for which the inhibition was 53.5% (active).
Turning to `N#Cc1cccc(NC(=O)COC(=O)c2ccccc2C(=O)c2ccc(Cl)c([N+](=O)[O-])c2)c1`, the inhibition is 98.1% (active).
For `Nc1ccc2nn(-c3ccc(Cl)cc3)nc2c1`, the inhibition is -91.9% (inactive).
Regarding `C[C@@H]1C(c2ccc(F)cc2)=NN(c2ccc(Br)cc2)[C@H]1C(=O)N1CCOC1=O`, the inhibition was 9.83% (inactive).
The figure for `CCOC(=O)c1c(C)oc2cc(Sc3ccccc3)c(O)c(O)c12` is 34.7% (inactive); for `COC(=O)c1sc(-c2ccc(C(C)(C)C)cc2)cc1NC(=O)/C=C/C(=O)O` it is 59.5% (active); for `O=C1CCCC2=C1C(c1ccccc1)n1c(s/c(=C/c3cccc(F)c3)c1=O)=N2` (stereo not given) it is -4.28% (inactive).
The figure for `CCCCCCCNC(=O)C1(CC2CC(c3cccc(Br)c3)=NO2)CCN(C(=O)c2cc(OCC)c(OCC)c(OCC)c2)CC1` (stereo not given) is 18.1% (inactive); for `Cc1[nH]n(C(N)=S)c(=O)c1N=Nc1ccc(Cl)cc1Cl` it is -31.8% (inactive).
For the compound `COc1ccc(CN2[C@@H](CC(=O)O)c3cc(F)ccc3S2(=O)=O)cc1`, the inhibition is -1.99% (inactive).
Turning to `CCOc1ccc(CNC(=O)C2CCCN(c3nnc(C)c4c(C)n(-c5ccccc5)nc34)C2)cc1` (stereo not given), the inhibition was 4.48% (inactive).
With `COc1ccc(NS(=O)(=O)c2cc(NC(=O)COc3ccccc3F)ccc2OC)cc1`, the inhibition was 14.4% (inactive).
Regarding `O=C(O)c1cccc(NC(=O)c2cc(-c3cccc(Cl)c3)nc3ccccc23)c1`, the inhibition is 0.449% (inactive).
Consider `Cc1ccc(NC(=O)c2ccc(CSc3ncnc4nc[nH]c34)cc2)c(C)c1`, for which the inhibition is -2.54% (inactive).
With `CC#CC[N+](C)(C)CCCCCC`, the inhibition is -0.896% (inactive).
Take `Cc1cc(-c2ccc(S(=O)(=O)N3CCc4ccccc4C3)s2)on1`: the inhibition was -2.71% (inactive).
In the case of `COc1cc(OC)c(S(=O)(=O)Nc2ccccc2C(=O)O)cc1S(=O)(=O)Nc1ccccc1C(=O)O`, the inhibition was 13.2% (inactive).
Take `Cc1nc2ccccc2n1CC(=O)N/N=C/c1cccnc1`: the inhibition was 25.2% (inactive).
`COc1ccc(C(C)=O)cc1CSc1nc2nc(C)cc(C)n2n1`: the inhibition is -8.43% (inactive).
Turning to `CC(=O)c1c(C)[nH]c(C(=O)OCC(=O)NCCC(C)C)c1C`, the inhibition is 17.9% (inactive).
For the compound `Cc1nc(Nc2ccccc2F)c2nnn(Cc3ccccc3Cl)c2n1`, the inhibition is 4.88% (inactive).
For the compound `COc1ccc(Cl)cc1NC(=O)CN(C)Cc1ccc(OC)c(OC)c1`, the inhibition was 29.4% (inactive).
For the compound `Cc1ccc(C)c(N2CCN(C(=O)CCc3nc(-c4cccc(C(F)(F)F)c4)no3)CC2)c1`, the inhibition is -17.8% (inactive).
With `CC(=O)/C(=N\Nc1ccc(Cl)cc1Cl)Sc1cccc2cccnc12` the figure was 63.2% (active); with `CCOc1ccc(NS(=O)(=O)c2ccc(C(=O)NCC(c3ccccc3OC)N3CCCC3)cc2)cc1` (stereo not given), 38.1% (inactive); with `Cc1ccc(C(CC(=O)O)NC(=O)c2ccc(S(=O)(=O)N3CCCC3)cc2)cc1` (stereo not given), 23.9% (inactive).
On to `Cc1ccccc1-n1nnc2c(=O)oc3ccccc3c21`, for which the inhibition was 8.39% (inactive).
As to `COc1ccccc1C(=O)NC(=S)NC12CC3CC(CC(C3)C1)C2`, the inhibition was 63.6% (active).
Turning to `Cc1cc(C)nc(NC(=O)/C=C/c2ccc(Cl)cc2)n1`, the inhibition was 6.82% (inactive).
Turning to `COc1ccc(C2CC(c3cccs3)=NN2C(=O)CCC(=O)O)cc1OC` (stereo not given), the inhibition was 17.5% (inactive).
As for `Cc1cc2[nH]ncc2cc1NC(=S)NC(=O)c1ccccc1`, the inhibition is 35% (inactive).
On to `O=C(NCCS(=O)(=O)N1CCN(c2ccc(F)cc2)CC1)c1ccc2c(c1)OCO2`, for which the inhibition is 7.26% (inactive).
With `COc1cccc(-c2cc3nc4c(c(N5CCC6(CC5)OCCO6)n3n2)CCCC4)c1` the figure was 22.2% (inactive); with `CCOc1ccc(-n2cnc3c(=O)[nH]c(N)nc32)cc1`, -4.14% (inactive); with `COc1ccc(-c2cc(C(=O)N/N=C/c3cccnc3)c3ccccc3n2)c(OC)c1`, -12.7% (inactive).

As usually defined, the inhibition is the relative decrease from the control value, in per cent.
